Data published in PubChem BioAssay (Tox21).
Records with an inconclusive call do not appear. Some structures have more than one record in an assay (separate samples or runs), and their calls can disagree. Active and inactive are the calls of the source. Unless noted, calls come from the whole dose curve; as a rule, active = well fitted curve in the direction sought with a large enough effect in the repeat runs; inconclusive = weak or mixed curves; inactive = no such curve, though single readings can be large; an effect the other way counts as inactive or inconclusive.

Columns and labels:
[1] = target: Aryl hydrocarbon receptor (Homo sapiens) (UniProt P35869); assay: qHTS assay to identify small molecule that activate the aryl hydrocarbon receptor (AhR) signaling pathway (AID 743085);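 note: HG2L7.5c1 human HepG2 liver cells with stably integrated DRE-driven firefly reporter; series mostly up to about 70 µM; nearly all actives have a fitted effect of over 15% in size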
Summary of the method: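 Reporter assay in engineered HepG2 line HG2L7.5c1, whose plasmid carries twenty dioxin responsive elements upstream of firefly luciferase. Treatment lasted 24 h at 37C; ONE-Glo luminescence gauged induction.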

[2] = qHTS assay to identify small molecule that activate the aryl hydrocarbon receptor (AhR) signaling pathway - cell viability counter screen (AID 743086);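 note: HepG2 liver cells carrying the AhR DRE luciferase reporter; series mostly up to about 70 µM; nearly all actives have a fitted effect of over 45% in size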
Summary of the method: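 Cytotoxicity counter screen: CellTiter-Fluor signal (30 min, 37 C) in 4000 HepG2 cells/well carrying the DRE-luciferase reporter, following 24 h compound exposure at 37 C.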

[3] = target: Peroxisome proliferator-activated receptor gamma (Homo sapiens) (UniProt P37231); assay: qHTS assay to identify small molecule agonists of the peroxisome proliferator-activated receptor gamma (PPARg) signaling pathway (AID 743094; active = well fitted activation curve with a large enough effect in the signal ratio in the repeat runs, not every such curve was filed as active; the % refers to the signal ratio)
Summary of the method: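 Fluorescence-based beta-lactamase readout in HEK293H PPARg UAS-bla cells after 17 h compound exposure (37C) and 1 h B/G FRET substrate incubation at room temperature.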

[4] = qHTS assay to identify small molecule antagonists of the peroxisome proliferator-activated receptor gamma (PPARg) signaling pathway - cell viability counter screen (AID 743194); note: nearly all actives have a fitted effect of over 55% in size
Summary of the method: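 Viability was measured as CellTiter-Glo luminescence in GeneBLAzer PPARg UAS-bla HEK293H cells. These cells had been exposed 17 h at 37 C to compounds together with rosiglitazone at 50 nM final, with the beta-lactamase readout taken in the same wells.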

[5] = qHTS assay for small molecule agonists of the antioxidant response element (ARE) signaling pathway (AID 743202; active = well fitted activation curve with a large enough effect in the signal ratio in the repeat runs, not every such curve was filed as active; the % refers to the signal ratio; note: potency is the fitted concentration of half-maximal effect)
Summary of the method: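 Beta-lactamase reporter activity, read as fluorescence intensity, reflects ARE/Nrf2 pathway induction in HepG2 cells after 16 h compound exposure at 37 C; substrate loading was 2 h at room temperature.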

[6] = qHTS assay for small molecule agonists of the antioxidant response element (ARE) signaling pathway - cell viability counter screen (AID 743203; calls by dose curve; note: nearly all actives have a fitted effect of over 55% in size; note: potency is the fitted concentration of half-maximal effect)
Summary of the method: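 Parallel cytotoxicity read-out for the ARE-bla screen: HepG2 reporter cells, 16 hrs with compounds, then CellTiter-Glo luminescence.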

[7] = qHTS assay to identify small molecule agonists of the farnesoid-X-receptor (FXR) signaling pathway - cell viability counter screen (AID 743218); note: nearly all actives have a fitted effect of over 45% in size; note: potency is the fitted concentration of half-maximal effect
Summary of the method: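 Same-well cytotoxicity check on FXR-UAS-bla HEK 293T cells: 5 h attachment, 16 h compound at 37 C, CellTiter-Glo luminescence read at room temperature after 30 min.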

[8] = qHTS assay to identify small molecule antagonists of the farnesoid-X-receptor (FXR) signaling pathway - cell viability counter screen (AID 743221; active = well fitted cell-killing curve with a large enough effect in the repeat runs, not every such curve was filed as active; note: nearly all actives have a fitted effect of over 50% in size)
Summary of the method: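 CellTiter-Glo, 30 min RT, luminescence; same wells as the LiveBLAzer FRET read. Cells: FXR-UAS-bla HEK 293T. Treatment: compound with chenodeoxycholic acid 50 uM final, 16 h at 37 C.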

[9] = target: Vitamin D3 receptor (Homo sapiens) (UniProt P11473); assay: qHTS assay to identify small molecule agonists of the vitamin D receptor (VDR) signaling pathway (AID 743222; calls by dose curve)
Summary of the method: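 Using LiveBLAzer B/G FRET detection, agonism was scored in VDR-bla cells exposed overnight (16 h, 37C) to DMSO-dissolved compounds; substrate incubation was 2 h at room temperature.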

[10] = target: Vitamin D3 receptor (Homo sapiens) (UniProt P11473); assay: qHTS assay to identify small molecule antagonists of the vitamin D receptor (VDR) signaling pathway (AID 743223; active = well fitted inhibition curve with a large enough effect in the signal ratio in the repeat runs, not every such curve was filed as active; the % refers to the signal ratio)
Summary of the method: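 After VDR-bla cells are plated and left 4 h at 37C, DMSO-dissolved compounds and 3 nM (final) calcitriol agonist are added. Incubation continues 16 h at 37C; FRET beta-lactamase substrate then develops 2 h at room temperature.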

[11] = qHTS assay for small molecule activators of the heat shock response signaling pathway - cell viability counter screen (AID 743209); note: nearly all actives have a fitted effect of over 50% in size
Summary of the method: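 To flag cytotoxic compounds, HSE-bla HeLa cells plated at 1500 cells/well were dosed for 5 h at 37 C, followed by the reporter FRET read and then CellTiter-Glo, with luminescence recorded 30 min after reagent addition.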

[12] = qHTS assay for small molecule activators of the heat shock response signaling pathway (AID 743210; active = well fitted activation curve with a large enough effect in the signal ratio in the repeat runs, with a control signal flat, not every such curve was filed as active; the % refers to the signal ratio;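 note: HeLa cells with beta-lactamase reporter driven by heat shock elements; series mostly up to about 63 µM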)
Summary of the method: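 Fluorescence from a cleaved B/G FRET substrate (2.5 h, room temp) reports HSE-driven beta-lactamase in HeLa cells treated 5 h at 37 C with DMSO-dissolved compounds.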

[13] = target: Peroxisome proliferator-activated receptor delta (Homo sapiens) (UniProt Q03181); assay: qHTS assay to identify small molecule agonists of the peroxisome proliferator-activated receptor delta (PPARd) signaling pathway (AID 743212; calls by dose curve;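 note: HEK293H cells with PPARd UAS beta-lactamase reporter GeneBLAzer system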)
Summary of the method: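 Steps: seed PPARd-bla HEK293H cells; incubate 5 h, 37 C, 5% CO2; add compounds in DMSO; incubate, 37 C; add LiveBLAzer B/G FRET substrate; hold 2 h at room temperature; measure fluorescence.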

[14] = qHTS assay to identify small molecule antagonists of the peroxisome proliferator-activated receptor delta (PPARd) signaling pathway - cell viability counter screen (AID 743213); note: nearly all actives have a fitted effect of over 50% in size; note: potency is the fitted concentration of half-maximal effect
Summary of the method: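 In this counter screen, HEK293H cells carrying a UAS-beta-lactamase reporter are co-treated with test compounds and 300 nM L165041 (final) for 17 h at 37 C; cell viability is quantified by CellTiter-Glo luminescence.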

[15] = target: Peroxisome proliferator-activated receptor delta (Homo sapiens) (UniProt Q03181); assay: qHTS assay to identify small molecule antagonists of the peroxisome proliferator-activated receptor delta (PPARd) signaling pathway (AID 743215; active = well fitted inhibition curve with a large enough effect in the signal ratio in the repeat runs, not every such curve was filed as active; the % refers to the signal ratio;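 note: cells stimulated with agonist L165041 at 300 nM final during compound exposure; series mostly up to about 62 µM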)
Summary of the method: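 Screen format: qHTS, antagonist mode. HEK293H PPARd-bla cells received compound and 300 nM L165041 (final), 17 h, 37 C. Beta-lactamase detected via FRET substrate fluorescence, 2 h, room temperature.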

[16] = qHTS assay to identify small molecule agonists of the peroxisome proliferator-activated receptor delta (PPARd) signaling pathway - cell viability counter screen (AID 743211); note: nearly all actives have a fitted effect of over 55% in size; note: potency is the fitted concentration of half-maximal effect
Summary of the method: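 Multiplexed format: after the 2 h room-temperature LiveBLAzer B/G FRET step, CellTiter-Glo was added to the same wells. Luminescence after 30 min gave cell viability; compound exposure was 17 h at 37C.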

[17] = target: Bile acid receptor (Homo sapiens) (UniProt Q96RI1); assay: qHTS assay to identify small molecule antagonists of the farnesoid-X-receptor (FXR) signaling pathway (AID 743217; active = well fitted inhibition curve with a large enough effect in the signal ratio in the repeat runs, not every such curve was filed as active; the % refers to the signal ratio)
Summary of the method: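 Quantitative HTS, beta-lactamase reporter format: FXR-UAS-bla HEK 293T cells co-treated 16 h at 37 °C with compounds and 50 uM final chenodeoxycholic acid, then read by B/G FRET fluorescence.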

[18] = target: Bile acid receptor (Homo sapiens) (UniProt Q96RI1); assay: qHTS assay to identify small molecule agonists of the farnesoid-X-receptor (FXR) signaling pathway (AID 743220; active = well fitted activation curve with a large enough effect in the signal ratio in the repeat runs, not every such curve was filed as active; the % refers to the signal ratio)
Summary of the method: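 FXR-UAS-bla HEK 293T cells carrying a UAS-driven beta-lactamase reporter were plated for 5 h at 37C/5% CO2, then exposed to DMSO-dissolved Tox21 10K compounds for 16 h at 37C. A LiveBLAzer B/G FRET substrate was loaded for 2 h at room temperature before fluorescence reading.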

[19] = qHTS assay to identify small molecule agonists of the vitamin D receptor (VDR) signaling pathway - cell viability counter screen (AID 743224); note: nearly all actives have a fitted effect of over 50% in size; note: potency is the fitted concentration of half-maximal effect
Summary of the method: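 Counter screen for cytotoxicity: VDR-bla cells at 2,000 cells/well, 16 h compound exposure, then CellTiter-Glo luminescence after the beta-lactamase measurement.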

[20] = target: Peroxisome proliferator-activated receptor gamma (Homo sapiens) (UniProt P37231); assay: qHTS assay to identify small molecule antagonists of the peroxisome proliferator-activated receptor gamma (PPARg) signaling pathway (AID 743191; calls by dose curve; note: nearly all actives have a fitted effect of over 30% in size; note: potency is the fitted concentration of half-maximal effect)
Summary of the method: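 Beta-lactamase reporter under UAS control in HEK293H PPARg-bla cells; compound treatment 17 h at 37C. Read-out: fluorescence intensity after 1 h room-temperature incubation with LiveBLAzer B/G FRET substrate.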

Measured: Potency

Aryl hydrocarbon receptor (Homo sapiens), sequence (P35869 whole entry, looked up): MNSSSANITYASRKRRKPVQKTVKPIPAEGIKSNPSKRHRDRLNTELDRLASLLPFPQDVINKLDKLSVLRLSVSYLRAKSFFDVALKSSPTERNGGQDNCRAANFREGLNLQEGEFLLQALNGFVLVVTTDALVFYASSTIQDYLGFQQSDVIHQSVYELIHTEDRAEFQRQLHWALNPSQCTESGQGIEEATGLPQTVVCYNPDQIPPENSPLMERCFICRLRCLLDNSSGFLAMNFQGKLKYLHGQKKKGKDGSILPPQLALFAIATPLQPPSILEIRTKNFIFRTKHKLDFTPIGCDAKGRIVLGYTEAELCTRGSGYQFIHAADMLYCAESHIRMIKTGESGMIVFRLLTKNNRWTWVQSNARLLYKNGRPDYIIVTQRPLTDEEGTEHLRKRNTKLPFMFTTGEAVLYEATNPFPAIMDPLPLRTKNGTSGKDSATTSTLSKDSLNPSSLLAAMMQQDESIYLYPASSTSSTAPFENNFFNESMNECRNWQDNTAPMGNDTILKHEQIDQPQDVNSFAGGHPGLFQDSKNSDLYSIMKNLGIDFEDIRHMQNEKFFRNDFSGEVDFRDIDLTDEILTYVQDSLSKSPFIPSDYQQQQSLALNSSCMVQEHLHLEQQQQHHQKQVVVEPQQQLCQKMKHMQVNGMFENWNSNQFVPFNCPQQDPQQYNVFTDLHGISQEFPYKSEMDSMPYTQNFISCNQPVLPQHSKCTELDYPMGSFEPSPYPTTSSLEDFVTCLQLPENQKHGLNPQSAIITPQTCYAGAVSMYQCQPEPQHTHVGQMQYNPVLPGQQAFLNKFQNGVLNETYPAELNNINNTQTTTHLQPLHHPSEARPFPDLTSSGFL
Peroxisome proliferator-activated receptor gamma (Homo sapiens), sequence (P37231 whole entry, looked up): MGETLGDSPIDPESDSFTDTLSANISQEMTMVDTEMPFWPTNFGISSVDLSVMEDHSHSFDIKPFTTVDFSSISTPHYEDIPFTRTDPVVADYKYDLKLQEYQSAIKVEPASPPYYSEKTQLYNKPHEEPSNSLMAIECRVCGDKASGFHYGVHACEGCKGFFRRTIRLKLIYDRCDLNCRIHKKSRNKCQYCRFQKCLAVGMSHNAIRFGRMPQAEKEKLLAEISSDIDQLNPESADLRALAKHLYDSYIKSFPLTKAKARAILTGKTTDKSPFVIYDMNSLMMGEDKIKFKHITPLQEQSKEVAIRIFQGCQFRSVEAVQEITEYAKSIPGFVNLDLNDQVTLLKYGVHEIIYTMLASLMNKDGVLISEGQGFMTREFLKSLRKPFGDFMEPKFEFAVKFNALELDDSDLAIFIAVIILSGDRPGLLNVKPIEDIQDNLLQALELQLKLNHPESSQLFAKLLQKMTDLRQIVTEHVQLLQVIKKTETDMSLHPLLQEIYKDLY
Peroxisome proliferator-activated receptor delta (Homo sapiens), sequence (Q03181 whole entry, looked up): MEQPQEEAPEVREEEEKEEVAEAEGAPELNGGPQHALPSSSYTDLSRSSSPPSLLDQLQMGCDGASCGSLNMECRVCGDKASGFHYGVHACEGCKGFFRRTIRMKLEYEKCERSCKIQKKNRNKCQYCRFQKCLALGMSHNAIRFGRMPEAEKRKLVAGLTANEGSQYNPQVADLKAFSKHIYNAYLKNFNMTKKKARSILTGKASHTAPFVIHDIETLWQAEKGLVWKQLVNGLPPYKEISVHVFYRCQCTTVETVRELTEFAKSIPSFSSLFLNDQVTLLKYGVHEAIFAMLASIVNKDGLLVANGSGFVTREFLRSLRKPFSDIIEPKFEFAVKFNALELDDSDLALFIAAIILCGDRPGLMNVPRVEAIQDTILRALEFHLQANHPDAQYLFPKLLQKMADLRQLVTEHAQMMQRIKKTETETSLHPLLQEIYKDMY
Bile acid receptor (Homo sapiens), sequence (Q96RI1 whole entry, looked up): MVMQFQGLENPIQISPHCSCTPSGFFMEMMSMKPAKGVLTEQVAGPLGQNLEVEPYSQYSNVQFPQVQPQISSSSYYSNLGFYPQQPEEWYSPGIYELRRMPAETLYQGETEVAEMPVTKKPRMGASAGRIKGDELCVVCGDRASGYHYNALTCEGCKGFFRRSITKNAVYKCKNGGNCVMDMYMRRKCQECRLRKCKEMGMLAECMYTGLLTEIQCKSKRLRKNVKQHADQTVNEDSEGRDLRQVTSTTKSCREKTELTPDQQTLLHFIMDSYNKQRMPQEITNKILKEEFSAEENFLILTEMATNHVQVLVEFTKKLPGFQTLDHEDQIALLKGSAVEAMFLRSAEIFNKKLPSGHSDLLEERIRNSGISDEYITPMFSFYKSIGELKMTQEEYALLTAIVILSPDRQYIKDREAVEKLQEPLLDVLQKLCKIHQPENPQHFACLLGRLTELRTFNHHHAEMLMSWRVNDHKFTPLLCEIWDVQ
Vitamin D3 receptor (Homo sapiens), sequence (P11473 whole entry, looked up): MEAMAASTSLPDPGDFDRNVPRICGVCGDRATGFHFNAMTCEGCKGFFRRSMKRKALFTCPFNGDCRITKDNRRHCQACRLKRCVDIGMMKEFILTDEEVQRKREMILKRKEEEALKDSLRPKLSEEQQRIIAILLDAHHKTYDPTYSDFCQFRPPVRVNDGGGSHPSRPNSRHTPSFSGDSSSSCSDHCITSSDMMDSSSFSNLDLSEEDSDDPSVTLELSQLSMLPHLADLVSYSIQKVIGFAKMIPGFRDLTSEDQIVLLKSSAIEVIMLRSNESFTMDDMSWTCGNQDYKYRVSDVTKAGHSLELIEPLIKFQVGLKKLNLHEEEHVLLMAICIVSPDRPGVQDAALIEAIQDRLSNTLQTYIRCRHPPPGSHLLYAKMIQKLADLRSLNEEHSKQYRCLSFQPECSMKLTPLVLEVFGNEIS

C/C=C(\C)C(=O)OCc1ccccc1
inactive: [1] | [2] | [3] | [4] | [5] | [6] | [7] | [8] | [9] | [10]

O=C(c1ccc(F)cc1)C1CCN(CCn2c(=O)[nH]c3ccccc3c2=O)CC1
not listed: [9] | [10] | [16] | [17] | [18] | [19] | [20]
inactive: all other assays above

Cn1cc(C(=O)[C@@H]2CCc3nc[nH]c3C2)c2ccccc21
not listed: [12] | [14] | [15] | [20]
inactive: all other assays above

CN(C/C=C/C#CC(C)(C)C)Cc1cccc2ccccc12
inactive: [1] | [2] | [3] | [20] | [4] | [6] | [12] | [14] | [18] | [9]

Cc1cc2c(cc1C(F)(F)F)N(C(=O)Nc1ccc(Oc3cccnc3C)nc1)CC2
active: [6] 34.9 µM | [16] 44.3 µM | [14] 19.8 µM | [7] 35.2 µM | [19] 31.4 µM
not listed: [5] | [10] | [12] | [15] | [17] | [20]
inactive: all other assays above

CC[C@H](c1ccc(O)cc1)[C@@H](CC)c1ccc(O)cc1
54.5 µM (active) and inactive: [6]
active: [20] 29.8 µM | [5] 4.22 µM | [16] 54.9 µM
not listed: [4] | [7] | [10] | [12] | [17]
inactive: all other assays above

Nc1c(Cl)cc(Cl)cc1Cl
not listed: [10] | [14]
inactive: all other assays above
